# Experimental data published in PubChem BioAssay (Tox21).
# Unmarked numbers belong to inactive results. Results filed as inconclusive are left out. Where a call stands in place of a potency, no number is given. Calls of active or inactive are those of the source. Unless noted, calls follow the shape of the full dose curve.
# Columns and labels:
# [1] = Nuclear factor erythroid 2-related factor 2/antioxidant responsive element (Nrf2/ARE) small molecule agonists: qHTS cell viability counter screen in human keratinocytes (AID 1919968; active = well fitted curve in the direction sought with a large enough effect in the repeat runs; an effect the other way counts as inactive or inconclusive; also: nearly all actives have a fitted effect of over 55% in size)
# How it was run: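 Seed 1,500 KeratinoSens cells per well, then incubate 5 h at 37 C/5% CO2. Add compounds in DMSO and incubate 23 h. Add CellTiter-Fluor, wait 1 h and read fluorescence.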
# [2] = Nuclear factor erythroid 2-related factor 2/antioxidant responsive element (Nrf2/ARE) small molecule agonists: luciferase reporter gene qHTS assay in human keratinocytes (AID 1919969); also: nearly all actives have a fitted effect of over 35% in size
# [3] = target: Gonadotropin-releasing hormone receptor (Homo sapiens) (UniProt P30968); assay: Human gonadotropin-releasing hormone receptor (GnRHR) small molecule agonists, calcium flux assay in GnRHR-HEK293 cells (AID 1920063); also: nearly all actives have a fitted effect of over 35% in size
# Gonadotropin-releasing hormone receptor (Homo sapiens), sequence (P30968 whole entry, looked up): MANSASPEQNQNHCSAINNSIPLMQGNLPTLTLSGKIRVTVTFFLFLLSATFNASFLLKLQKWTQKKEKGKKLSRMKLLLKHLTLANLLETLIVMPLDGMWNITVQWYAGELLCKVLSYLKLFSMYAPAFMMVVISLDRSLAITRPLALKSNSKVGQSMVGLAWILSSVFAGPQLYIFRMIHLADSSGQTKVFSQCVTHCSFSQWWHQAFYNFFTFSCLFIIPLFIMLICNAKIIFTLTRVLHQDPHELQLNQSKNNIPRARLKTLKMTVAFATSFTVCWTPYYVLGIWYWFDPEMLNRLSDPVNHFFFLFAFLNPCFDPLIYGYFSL
# How it was run: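 Cells: HEK293 stably expressing human GnRHR. Steps: overnight (18 h) culture, 1 h calcium dye loading at 37 C, compound addition, kinetic fluorescence read at 480/540 nm. Each compound tested at 15 concentrations in triplicate.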
# [4] = target: KiSS-1 receptor (Homo sapiens) (UniProt Q969F8); assay: Human kisspeptin (KISS1R) small molecule agonists, calcium flux assay in KISS1R-HEK293 cells (AID 1920064; active = well fitted curve in the direction sought with a large enough effect in the repeat runs; an effect the other way counts as inactive or inconclusive)
# KiSS-1 receptor (Homo sapiens), sequence (Q969F8 whole entry, looked up): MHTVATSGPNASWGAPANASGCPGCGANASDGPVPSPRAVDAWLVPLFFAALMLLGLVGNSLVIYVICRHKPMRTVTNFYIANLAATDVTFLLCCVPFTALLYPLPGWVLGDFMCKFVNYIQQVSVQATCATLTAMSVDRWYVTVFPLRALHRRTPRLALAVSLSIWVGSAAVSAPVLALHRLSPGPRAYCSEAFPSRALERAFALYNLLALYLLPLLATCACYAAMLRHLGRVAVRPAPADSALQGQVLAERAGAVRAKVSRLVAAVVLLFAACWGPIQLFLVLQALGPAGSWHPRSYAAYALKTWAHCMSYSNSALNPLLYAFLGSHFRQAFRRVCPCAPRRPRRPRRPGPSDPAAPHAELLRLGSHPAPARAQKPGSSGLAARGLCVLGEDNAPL
# How it was run: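 Cells plated and incubated 18 h; dye added, 1 h at 37 C; compounds in DMSO pinned in; signal read at 480/540 nm every second for 3 min. Each compound tested at 15 concentrations in triplicate.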
# [5] = G protein-coupled receptor (GPCR) small molecule agonists, calcium flux assay: HEK293 wild type cell line counter screen (AID 1920065)
# How it was run: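 Counter-screen of the Tox21 10K library for non-specific calcium release: dye-loaded cells received compounds in DMSO and were monitored by kinetic fluorescence (480/540 nm, 3 min). Fifteen concentrations, run in triplicate.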
# [6] = p53 small molecule agonists, cell-based qHTS assay with human liver microsomes (AID 1963577);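 also: p53 response element beta-lactamase reporter cells with liver microsomes plus NADPH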
# How it was run: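 Reporter activation was measured by LiveBLAzer fluorescence intensity in p53RE-bla cells, which had been exposed to compounds for 16 h at 37 C alongside 0.5 mg/mL human liver microsomes and 0.5 mg/mL NADPH (final concentrations).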
# [7] = p53 small molecule agonists, cell-based qHTS assay with rat liver microsomes (AID 1963578)
# How it was run: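 Compound in DMSO added to p53RE-bla cells 5 h post-plating; rat microsomes/NADPH 0.5 mg/mL final; 16 h, 37 C; LiveBLAzer 2 h RT.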
# [8] = p53 small molecule agonists, cell-based qHTS assay with human liver microsomes: qHTS cell viability counter screen (AID 1963579); also: nearly all actives have a fitted effect of over 45% in size
# How it was run: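 HLM-supplemented (0.5 mg/mL final) and NADPH-supplemented (0.5 mg/mL final) p53RE-bla cultures, 4,000 cells per well, were dosed with compounds in DMSO for 16 h at 37 C; luminescent ATP detection (CellTiter-Glo, 30 min, room temperature) quantified surviving cells.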
# [9] = p53 small molecule agonists, cell-based qHTS assay with rat liver microsomes: qHTS cell viability counter screen (AID 1963580); also: nearly all actives have a fitted effect of over 45% in size
# How it was run: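 Intracellular ATP, by CellTiter-Glo luminescence, defines viability. HCT-116 p53RE-bla cells, 4,000 per well, were compound-treated in the presence of rat liver microsomes and NADPH for 16 h at 37 C.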
# [10] = p53 small molecule agonists, cell-based qHTS assay: qHTS cell viability counter screen (AID 1963581); also: nearly all actives have a fitted effect of over 45% in size
# How it was run: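 Cells: HCT-116 with p53 response element-driven beta-lactamase. Treatment: 16 h, 37 C, compounds in DMSO. Read: CellTiter-Glo luminescence after 30 min RT.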
# [11] = p53 small molecule agonists, cell-based qHTS assay (AID 1963582; active = well fitted activation curve with a large enough effect in the signal ratio in the repeat runs, not every such curve was filed as active; the % refers to the signal ratio)
# How it was run: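 Quantitative HTS in p53RE-bla cells: after a 5 h settling period, compounds delivered in DMSO were left on cells for 16 h at 37 C, and reporter induction was measured as fluorescence following 2 h substrate loading.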
# [12] = target: 5-hydroxytryptamine receptor 2A (Homo sapiens) (UniProt P28223); assay: 5-hydroxytryptamine receptor 2A (HTR2A) small molecule antagonists, cell-based qHTS assay (AID 1963586); also: nearly all actives have a fitted effect of over 45% in size
# 5-hydroxytryptamine receptor 2A (Homo sapiens), sequence (P28223 whole entry, looked up): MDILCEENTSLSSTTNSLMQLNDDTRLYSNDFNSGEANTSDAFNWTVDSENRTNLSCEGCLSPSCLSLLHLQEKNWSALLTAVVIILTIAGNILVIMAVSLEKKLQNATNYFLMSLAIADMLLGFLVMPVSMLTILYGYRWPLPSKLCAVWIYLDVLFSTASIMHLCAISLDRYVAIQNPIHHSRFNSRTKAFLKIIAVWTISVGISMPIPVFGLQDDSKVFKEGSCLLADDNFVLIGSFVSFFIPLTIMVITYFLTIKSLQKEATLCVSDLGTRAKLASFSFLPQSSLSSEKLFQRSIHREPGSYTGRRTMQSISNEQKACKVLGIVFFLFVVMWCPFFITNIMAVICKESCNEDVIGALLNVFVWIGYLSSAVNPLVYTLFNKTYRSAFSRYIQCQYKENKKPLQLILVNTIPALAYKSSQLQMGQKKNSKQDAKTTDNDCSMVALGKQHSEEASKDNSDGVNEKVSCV
# How it was run: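 Antagonist-mode intracellular calcium assay: DOI (4 nM) added after 5 min compound pre-incubation at room temperature to dye-loaded HTR2A-CHO cells. Fluorescence followed for 3 min, sampled every second.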
# [13] = target: 5-hydroxytryptamine receptor 2A (Homo sapiens) (UniProt P28223); assay: 5-hydroxytryptamine receptor 2A (HTR2A) small molecule agonists, cell-based qHTS assay (AID 1963587); also: nearly all actives have a fitted effect of over 30% in size
# How it was run: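 Kinetic calcium-flux fluorescence (2 min, 1 sec intervals) after compound addition in agonist mode. HTR2A-CHO cells were cultured 18 h, then dye-loaded 1 h at 37 C.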
# [14] = target: Muscarinic acetylcholine receptor M1 (Homo sapiens) (UniProt P11229); assay: Cholinergic receptor muscarinic 1 (CHRM1) small molecule antagonists, cell-based qHTS assay (AID 1963588); also: nearly all actives have a fitted effect of over 40% in size
# Muscarinic acetylcholine receptor M1 (Homo sapiens), sequence (P11229 whole entry, looked up): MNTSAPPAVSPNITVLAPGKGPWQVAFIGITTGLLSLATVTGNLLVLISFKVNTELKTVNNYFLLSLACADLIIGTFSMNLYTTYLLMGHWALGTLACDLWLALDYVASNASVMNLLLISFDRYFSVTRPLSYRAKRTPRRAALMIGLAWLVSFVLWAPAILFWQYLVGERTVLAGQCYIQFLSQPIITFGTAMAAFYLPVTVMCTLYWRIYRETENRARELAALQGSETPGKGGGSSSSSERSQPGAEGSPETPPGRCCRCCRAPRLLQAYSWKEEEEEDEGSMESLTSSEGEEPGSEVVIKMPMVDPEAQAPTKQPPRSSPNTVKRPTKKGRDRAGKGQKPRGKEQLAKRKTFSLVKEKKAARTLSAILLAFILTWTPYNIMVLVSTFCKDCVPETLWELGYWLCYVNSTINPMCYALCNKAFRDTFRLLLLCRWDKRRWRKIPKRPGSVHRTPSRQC
# How it was run: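 CHRM1-CHO calcium-flux assay, antagonist mode. Cells were seeded 18 h, dye-loaded 1 h at 37 C and given compound for 5 min at RT, then acetylcholine was added at 50nM. FDSS fluorescence was read 3 min; 15 concentrations, three runs.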
# [15] = target: Muscarinic acetylcholine receptor M1 (Homo sapiens) (UniProt P11229); assay: Cholinergic receptor muscarinic 1 (CHRM1) small molecule agonists, cell-based qHTS assay (AID 1963589); also: nearly all actives have a fitted effect of over 35% in size
# How it was run: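 Agonist-mode qHTS in CHO cells stably carrying human muscarinic M1. Intracellular calcium is tracked by fluorescence every second after compound transfer; each compound runs at 15 concentrations in three independent runs.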
# [16] = cAMP Responsive Elements (CRE) small molecule agonists, cell-based qHTS assay (AID 1963590)
# How it was run: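 Agonist mode qHTS in CRE-bla HEK 293T cells: compounds dosed from DMSO for 3 h at 37 C/5% CO2, followed by LiveBLAzer B/G FRET substrate for 2 h at room temperature.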
# [17] = cAMP Responsive Elements (CRE) small molecule antagonists, cell-based qHTS assay (AID 1963591; active = well fitted inhibition curve with a large enough effect in the signal ratio in the repeat runs, not every such curve was filed as active; the % refers to the signal ratio)
# How it was run: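 Antagonist mode: test compounds are co-incubated with the adenylyl cyclase activator NKH477 (0.25 uM final) on CRE-bla HEK293T cells for 3 h at 37 °C, followed by LiveBLAzer substrate loading.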
# [18] = target: Beta-2 adrenergic receptor (Homo sapiens) (UniProt P07550); assay: Adrenergic beta2 receptor (ADRB2) small molecule antagonists, cell-based qHTS assay (AID 1963592); also: series mostly up to about 92 µM; nearly all actives have a fitted effect of over 50% in size
# Beta-2 adrenergic receptor (Homo sapiens), sequence (P07550 whole entry, looked up): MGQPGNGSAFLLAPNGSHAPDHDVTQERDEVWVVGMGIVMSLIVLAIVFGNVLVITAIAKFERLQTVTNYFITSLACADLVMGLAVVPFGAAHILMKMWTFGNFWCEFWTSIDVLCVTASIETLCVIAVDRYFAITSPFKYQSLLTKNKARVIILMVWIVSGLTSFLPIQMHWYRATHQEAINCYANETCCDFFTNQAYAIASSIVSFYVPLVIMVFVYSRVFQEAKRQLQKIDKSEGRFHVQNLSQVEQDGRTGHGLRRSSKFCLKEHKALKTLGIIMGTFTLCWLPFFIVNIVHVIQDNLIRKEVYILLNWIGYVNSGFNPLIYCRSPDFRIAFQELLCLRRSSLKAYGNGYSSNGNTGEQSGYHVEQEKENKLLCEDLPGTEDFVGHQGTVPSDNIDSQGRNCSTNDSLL
# How it was run: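 Cells (CHO, stable ADRB2 overexpression) incubated 18-20hr at 37C; compounds added from DMSO; agonist mix (1nM isoproterenol, 100uM IBMX, 25uM Ro-20-1724) added; 0.5hr RT; d2-cAMP and anti-cAMP-cryptate added; 1hr RT; 665/615 nm read.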
# [19] = target: Beta-2 adrenergic receptor (Homo sapiens) (UniProt P07550); assay: Adrenergic beta2 receptor (ADRB2) small molecule agonists, cell-based qHTS assay (AID 1963593);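 also: CHO cells stably overexpressing human ADRB2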
# How it was run: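 CHO cells stably over-expressing ADRB2 were plated overnight at 37C, then dosed with compounds plus a stimulation mix containing 100uM IBMX and 25uM Ro-20-1724 for 0.5hr at room temperature. cAMP was measured by HTRF competition, 1hr.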
# [20] = target: D(2) dopamine receptor (Homo sapiens) (UniProt P14416); assay: Dopamine D2 receptor (DRD2) small molecule agonists, cell-based qHTS assay (AID 1963594); also: nearly all actives have a fitted effect of over 35% in size; also: potency is read from the fitted curve at half-maximal effect
# D(2) dopamine receptor (Homo sapiens), sequence (P14416 whole entry, looked up): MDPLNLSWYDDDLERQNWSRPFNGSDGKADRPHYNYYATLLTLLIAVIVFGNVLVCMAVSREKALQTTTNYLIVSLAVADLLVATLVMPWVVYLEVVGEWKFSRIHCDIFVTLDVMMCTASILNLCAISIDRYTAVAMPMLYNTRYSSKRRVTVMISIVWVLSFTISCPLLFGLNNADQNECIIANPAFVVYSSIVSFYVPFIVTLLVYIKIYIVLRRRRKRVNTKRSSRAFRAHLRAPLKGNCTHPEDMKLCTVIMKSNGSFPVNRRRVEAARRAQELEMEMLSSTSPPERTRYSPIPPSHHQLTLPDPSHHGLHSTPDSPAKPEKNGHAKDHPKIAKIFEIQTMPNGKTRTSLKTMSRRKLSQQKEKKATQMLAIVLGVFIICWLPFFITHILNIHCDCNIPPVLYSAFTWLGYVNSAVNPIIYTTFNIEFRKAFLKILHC
# How it was run: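 cAMP accumulation in DRD2-HEK293 cells measured by HTRF after 1 h detection; compounds added 10 min before NKH477 (200nM […]) forskolin-analogue stimulation, 30 min at room temperature, with Ro20-1724 present at 0.1 mM final.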
Compound,Potency [1],Potency [2],Potency [3],Potency [4],Potency [5],Potency [6],Potency [7],Potency [8],Potency [9],Potency [10],Potency [11],Potency [12],Potency [13],Potency [14],Potency [15],Potency [16],Potency [17],Potency [18],Potency [19],Potency [20]
O=C1OC(=O)c2ccc3c4c(ccc1c24)C(=O)OC3=O,inactive,inactive,inactive,inactive,inactive,inactive,inactive,inactive,inactive,inactive,inactive,inactive,inactive,inactive,inactive,inactive,inactive,inactive,inactive,inactive
CCCCCCCCCCCCI,inactive,inactive,inactive,inactive,inactive,inactive,inactive,inactive,inactive,inactive,inactive,inactive,inactive,inactive,inactive,inactive,inactive,inactive,inactive,54.7 µM (active)
O=C(c1ccccc1)C1(O)CCCCC1,inactive,inactive,inactive,inactive,inactive,inactive,inactive,inactive,inactive,inactive,inactive,inactive,inactive,inactive,inactive,inactive,inactive,inactive,inactive,inactive
CCN(CC)CCNC(=O)c1ccc(NC(C)=O)cc1,inactive,inactive,inactive,inactive,inactive,inactive,inactive,inactive,inactive,inactive,inactive,inactive,inactive,inactive,inactive,inactive,inactive,inactive,inactive,inactive
CC(C)CCCC(C)N (centres undefined),inactive,inactive,inactive,inactive,inactive,inactive,inactive,inactive,inactive,inactive,inactive,inactive,inactive,inactive,inactive,inactive,inactive,inactive,,
CC(C)Nc1ccccc1,inactive,inactive,inactive,inactive,inactive,inactive,inactive,inactive,inactive,inactive,inactive,inactive,inactive,inactive,inactive,inactive,inactive,inactive,inactive,inactive
O=C(C(=O)c1ccco1)c1ccco1,inactive,inactive,inactive,inactive,inactive,inactive,inactive,inactive,inactive,inactive,inactive,inactive,inactive,inactive,inactive,inactive,inactive,inactive,,
C=CCCCCCCCCO,inactive,inactive,inactive,inactive,inactive,inactive,inactive,inactive,inactive,inactive,inactive,inactive,inactive,inactive,inactive,inactive,inactive,inactive,inactive,inactive
CO[Si](CCCNCCC[Si](OC)(OC)OC)(OC)OC,inactive,inactive,inactive,inactive,inactive,inactive,inactive,inactive,inactive,inactive,inactive,inactive,inactive,inactive,inactive,inactive,inactive,inactive,inactive,inactive
O=C(O)CCc1ccccc1,inactive,inactive,inactive,inactive,inactive,inactive,inactive,inactive,inactive,inactive,inactive,inactive,inactive,inactive,inactive,inactive,inactive,inactive,inactive,inactive
NCCCN1CCN(CCCN)CC1,inactive,inactive,inactive,inactive,inactive,inactive,inactive,inactive,inactive,inactive,inactive,inactive,inactive,inactive,inactive,inactive,inactive,inactive,,
Cc1nc2ccccc2s1,inactive,inactive,inactive,inactive,inactive,inactive,inactive,inactive,inactive,inactive,inactive,inactive,inactive,inactive,inactive,inactive,inactive,inactive,inactive,inactive
Cc1cccc(N)n1,inactive,inactive,inactive,inactive,inactive,inactive,inactive,inactive,inactive,inactive,inactive,inactive,inactive,inactive,inactive,inactive,inactive,inactive,inactive,inactive
CO[C@@]1(NC(=O)CSC[C@@H](N)C(=O)O)C(=O)N2C(C(=O)O)=C(CSc3nnnn3C)CS[C@@H]21,inactive,inactive,inactive,inactive,inactive,inactive,inactive,inactive,inactive,inactive,inactive,inactive,inactive,inactive,inactive,inactive,inactive,inactive,inactive,inactive
